Bioassay records from PubChem.
ALOX12 inhib: qHTS Assay for Inhibitors of 12-hLO (12-human lipoxygenase) | Polyunsaturated fatty acid lipoxygenase ALOX12 (Homo sapiens), P18054 | purified 12-hLO, xylenol orange hydroperoxide absorbance | Potency, µM (series often up to 57.1 µM), without a hit: top-dose activity change, negative = inhibition, most hits filed as inhibitors | 150,000 compounds, 0.12% hits; further: potency means the concentration at half of the fitted maximal effect; on the % scale 0 is the no-effect control and ±100 the full control effect; nearly all actives have a fitted effect of over 55% in size
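150 nM 12hLO, 25 mM Hepes pH 7.0 + 0.01% Triton X-100; cpd preinc 15 min RT; 40 uM arachidonic acid, 30 min RT; Fe-XO 30 min; A573/A405 ratio as read-out.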
p53ts 39C tox: qHTS Screen for Compounds that Selectively Target Cancer Cells with p53 Mutations: Cytotoxicity of p53ts Cells at the Nonpermissive Temperature; H1299-p53A138V viability at 39C, ATP luminescence, 24 h; Potency, µM (highest dose often 46.1 µM), for the others: at the highest dose activity change, negative = cell killing, hits mostly cytotoxic; 130,000 compounds, 1.5% hits; further: potency means the concentration at half of the fitted maximal effect; on the % scale 0 is the no-effect control and ±100 the full control effect; nearly all actives have a fitted effect of over 55% in size
p53ts 32C tox: qHTS Screen for Compounds that Selectively Target Cancer Cells with p53 Mutations: Cytotoxicity of p53ts Cells at the Permissive Temperature; H1299-p53A138V at 32C, ATP luminescence viability, 24 h; Potency, µM (top dose mostly 46.1 µM), for inactives: at the top dose activity change, negative = cytotoxicity, hits mostly cytotoxic; 130,000 compounds, 0.93% hits; AID 924, 2007;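 further: potency means the concentration at half of the fitted maximal effect; 0% = DMSO and -100% = full killing by reference compound; nearly all actives have a fitted effect of over 55% in size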
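ATP-content luminescence (ATPlite) read-out after 24 h compound exposure at 32C in H1299-p53A138V cells (600/well). Tested up to 46 uM. Normalized to DMSO (0%) and 100 uM tamoxifen (100% killing); Hill-fit AC50.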
HPGD block: qHTS Assay for Inhibitors of HPGD (15-Hydroxyprostaglandin Dehydrogenase); AID 894, 2007; purified HPGD, NADH fluorescence kinetic, PGE2 substrate; 15-hydroxyprostaglandin dehydrogenase [NAD(+)] (Homo sapiens), P15428; Potency, µM, inactives show at the top dose activity change, negative = inhibition, actives largely listed as inhibitors; 150,000 compounds, 4.3% hits; active means well fitted inhibition curve with a large enough effect, not every such curve was filed as active; inconclusive means small, poorly fitted or top-dose-only effect, or another doubt; inactive means no such curve, though single readings can be large or run the other way; further: potency means the concentration at half of the fitted maximal effect; on the % scale 0 is the no-effect control and ±100 the full control effect
Target sequence (P15428 whole entry, looked up): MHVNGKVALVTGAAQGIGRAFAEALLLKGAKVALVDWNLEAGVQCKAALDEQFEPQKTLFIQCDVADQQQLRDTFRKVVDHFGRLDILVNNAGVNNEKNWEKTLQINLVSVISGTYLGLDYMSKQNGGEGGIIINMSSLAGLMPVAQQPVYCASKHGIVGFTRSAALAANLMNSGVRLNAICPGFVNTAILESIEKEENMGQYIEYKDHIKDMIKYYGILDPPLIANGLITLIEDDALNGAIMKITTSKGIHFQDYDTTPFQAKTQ
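20 nM HPGD preincubated 15 min at room temperature with compound in 50 mM Tris-HCl pH 8, 0.01% Tween 20. Started with 1 mM NAD+ and 30 uM prostaglandin E2; NADH fluorescence (360/450 nm) read 5 times over 30-s intervals, last minus first.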
HPGD inh cf: Confirmation qHTS Assay for Inhibitors of HPGD (15-Hydroxyprostaglandin Dehydrogenase) | 90 compounds, 90% hits | recombinant HPGD, NADH fluorescence, PGE2 substrate | shares compounds with HPGD block | Potency, µM (doses to about 57.1 µM), inactives show top-dose activity change, negative = inhibition, hits mostly inhibitors; calls by dose curve
* marks the source's active call; other numbers are inactive results. Shown are actives, neighbours in structure and some others; about 4.4% of the full set was active somewhere. Unless noted, the call rests on the fitted dose curve; in most records, active means well fitted curve in the direction sought with a large enough effect; inconclusive means small, poorly fitted or top-dose-only effect, or another doubt; inactive means no such curve, though single readings can be large; an effect the other way counts as inactive or inconclusive.

O=C(c1ccc(N2C(=O)C3CC=C(Cl)CC3C2=O)cc1)N1CCCCC1 (stereo not drawn) was read as ALOX12 inhib -6.2%, HPGD block 0.501µM* and HPGD inh cf 0.251µM*.
Cc1nnsc1C(=O)Oc1ccc(C(C)C)cc1 was read as p53ts 39C tox 5.8% and p53ts 32C tox 7.8%.
COc1ccc2cc(C(=O)N3CCCCCC3)sc(=O)c2c1OC was read as ALOX12 inhib -2.8%, p53ts 39C tox -3.6%, p53ts 32C tox -14.1%, HPGD block 0.126µM* and HPGD inh cf 0.251µM*.
O=C(NCc1cccc(F)c1)C1CCN(c2nn3cc(-c4ccc(F)cc4)nc3s2)CC1 was read as p53ts 32C tox -15.8%.
Screening COCCNC(=O)c1nc2c(nnn2Cc2cc(C)ccc2C)c(=O)[nH]1 returned ALOX12 inhib 1.9%, p53ts 39C tox 4.4%, p53ts 32C tox -5.8%, HPGD block 0.199µM* and HPGD inh cf 0.708µM*.
Screening O=C(CCc1ccc(Oc2cc([N+](=O)[O-])cc([N+](=O)[O-])c2)cc1)N1CCCCCC1 returned ALOX12 inhib -1.2%, HPGD block 0.891µM* and HPGD inh cf 0.398µM*.
For CCc1cc(=O)oc2c(C)c(OCC(=O)Nc3ccc(S(=O)(=O)N(CC)CC)cc3)ccc12 the results were p53ts 39C tox 19.7% and p53ts 32C tox 2.6%.
COc1ccc(N2CCN(C(c3ccccc3)c3sc4nc(-c5ccco5)nn4c3O)CC2)cc1 (stereo not drawn) was read as p53ts 39C tox 8.6% and p53ts 32C tox -0.9%.
`CC(C)(C)NS(=O)(=O)c1ccc2nc(NC(=O)c3cccnc3)sc2c1` gave p53ts 39C tox -5.0% and p53ts 32C tox 20.0%.
COC(=O)c1ccc(NC(=O)CC2Nc3cc(C)c(C)cc3NC2=O)cc1 (stereo not drawn) was read as p53ts 39C tox -7.4% and p53ts 32C tox -18.1%.
Cc1ccc(C)c(Cn2nnc3c(=O)[nH]c(C(=O)NCC4CCCO4)nc32)c1 (stereo not drawn) was read as ALOX12 inhib 2.2%, p53ts 39C tox 9.0%, p53ts 32C tox -10.1%, HPGD block 1.26µM* and HPGD inh cf 0.398µM*.
`CCN(CCCNC(=O)CN1N=C(c2ccc(OC)cc2)CCC1=O)c1cccc(C)c1` gave p53ts 39C tox -20.7% and p53ts 32C tox -9.1%.
CCCCCCCC(=O)NNC(=O)c1ccc([N+](=O)[O-])cc1 was read as ALOX12 inhib 1.9% and HPGD block -1.9%.
`COc1ccc(S(=O)(=O)N(C)c2ccc(C(=O)N3CCC(C(N)=O)CC3)cc2)cc1` gave ALOX12 inhib 2.3%, p53ts 39C tox 6.1%, p53ts 32C tox 1.8%, HPGD block -11.3% and HPGD inh cf -25.4%.
CC(C)Sc1ncc(Cl)c(C(=O)N(Cc2ccc(F)cc2)C2CCS(=O)(=O)C2)n1 (stereo not drawn) was read as p53ts 39C tox -10.3% and p53ts 32C tox -2.4%.
Screening O=C(c1ccc(N2C(=O)C3CCCCC3C2=O)cc1)N1CCCCC1 (stereo not drawn) returned ALOX12 inhib -0.9%, HPGD block 1µM* and HPGD inh cf 0.562µM*.
For COc1ccc(N2CCN(C(=O)c3ccc(CSc4ccccc4)cc3)CC2)cc1 the results were ALOX12 inhib 1.6%, HPGD block -11.7% and HPGD inh cf -20.1%.
For COc1cc(CN(C(=O)COc2ccccc2Cl)c2ccccn2)cc(OC)c1OC the results were p53ts 39C tox 40.5% and p53ts 32C tox -9.3%.
Cc1cccc(CNc2cc(-c3cccnc3)ncn2)c1 was read as ALOX12 inhib -4.6%, p53ts 39C tox -14.1%, p53ts 32C tox -0.5% and HPGD block inconclusive.
CCOC(=O)c1sc(NC(=O)CSc2n[nH]c(-c3ccccc3)n2)c(C#N)c1C was read as ALOX12 inhib -4.5%, p53ts 39C tox 12.5%, p53ts 32C tox 25.2%, HPGD block 1µM* and HPGD inh cf 1.12µM*.
For CN(C)c1ncc2nc(-c3ccccc3)c(=O)n(-c3ccccc3)c2n1 the results were p53ts 39C tox 5.2% and p53ts 32C tox 0.9%.
`CC1CCCN(C(=O)c2ccc(COc3ccccc3Br)cc2)C1` (stereo not drawn) gave ALOX12 inhib -18.1%, HPGD block 0.0891µM* and HPGD inh cf 0.126µM*.
For Cc1ccc(-c2n[nH]c(=S)n2/N=C/c2c(C)nn(-c3ccccc3)c2C)cc1 the results were ALOX12 inhib 0.3%, HPGD block 1.12µM* and HPGD inh cf 0.501µM*.
For C/C(=N\NC(=O)c1ccncc1)c1cc2ccccc2oc1=O the results were ALOX12 inhib 1.1% and HPGD block inconclusive.
`Cc1cc(-c2nnc3n2CCCCC3)c(C)n1-c1ccccc1` gave ALOX12 inhib -1.2%, p53ts 39C tox -4.4%, p53ts 32C tox -6.0%, HPGD block 0.159µM* and HPGD inh cf 0.0891µM*.
O=c1[nH]c2ccc(S(=O)(=O)Nc3ccc(-c4nnc5n4CCCCC5)cc3)cc2o1 was read as ALOX12 inhib -2.8%, p53ts 39C tox -4.8%, p53ts 32C tox -3.5%, HPGD block 0.199µM* and HPGD inh cf 0.126µM*.
`CCOc1ccc(NC(=O)CSc2nccn2C2CCCC2)cc1` gave p53ts 39C tox -19.3% and p53ts 32C tox 1.3%.
For O=c1[nH]c(SCc2ccccc2Cl)nc2c1CCC2 the results were ALOX12 inhib -5.4%, p53ts 39C tox 10.8%, p53ts 32C tox -9.9%, HPGD block 1µM* and HPGD inh cf 2.24µM*.
Screening CC(=O)O[C@@]1(C(C)=O)CCC2C3C=C(C)C4=CC(=O)CCC4(C)C3CCC21C (stereo partly drawn) returned ALOX12 inhib -2.3%, p53ts 39C tox 7.2%, p53ts 32C tox 15.6% and HPGD block -3.6%.
For COc1ccc(-n2c(SCc3nnc(-c4ccccc4)o3)nnc2-c2ccccc2)cc1 the results were ALOX12 inhib -8.9%, p53ts 39C tox -8.1%, p53ts 32C tox 5.8% and HPGD block -8.7%.
CC1=CCC2C(=O)N(c3ccc(C(=O)N4CCCCCC4)cc3)C(=O)C2C1 (stereo not drawn) was read as ALOX12 inhib 2.4%, HPGD block 1.41µM* and HPGD inh cf 0.794µM*.
COc1ccc2c(c1OC)C(=O)OC2CC(=O)c1ccc(N(C)C)cc1 (stereo not drawn) was read as ALOX12 inhib -2.9%, p53ts 39C tox -18.1%, p53ts 32C tox 0.7% and HPGD block -10.9%.
O=C(c1ccc2c(=O)n(Cc3ccc4c(c3)OCO4)c(=S)[nH]c2c1)N1CCCCC1 was read as ALOX12 inhib 0.1%, p53ts 39C tox -7.8%, p53ts 32C tox 9.9%, HPGD block 0.398µM* and HPGD inh cf inconclusive.
Cc1cccc(-n2cnc3cc(C(=O)N4CCCCC4)ccc32)c1 was read as ALOX12 inhib -0.6%, p53ts 39C tox -4.3%, p53ts 32C tox -1.8%, HPGD block 0.0708µM* and HPGD inh cf 0.0562µM*.
